This is part of a sample that, as a whole, favours compounds with a hit. Of some 83,000 tested, about 20% had one in any assay.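 Results are percent growth after 48 hours of single-concentration exposure. 100 means growth as in untreated cells, lower positive values show inhibition; negative values down to -100 show cell death.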 Values without a mark were called inactive. Active and inactive are the calls of the source. The calls were made as follows: active = growth percent below 10; inactive = the rest.

The assay has as its system OVCAR-5 ovarian. Description: NCI-60 one-dose screen, 48 h (100 = growth as untreated, 0 = no growth, -100 = all killed). Particulars: 10 µM unless noted.
With `O=C(Nc1ccc(-n2cc(-c3ccncc3)c(-c3ccc(Cl)c(O)c3)n2)cc1)c1cc(C(F)(F)F)cc(C(F)(F)F)c1`, the growth was 84.5%. `COc1ccc(C2CC(=O)c3c(O)cc(OC4OC(COC5OC(C)C(O)C(O)C5O)C(O)C(O)C4O)cc3O2)cc1O` (stereo not given): the growth was 96.7%. `O=C(NCCNCCO)c1cc([N+](=O)[O-])cc([N+](=O)[O-])c1O`: the growth was 108%.

As for `O=Nc1ccc(O)c2ccccc12`, the growth was 1.31% (active). The value for `CC(=O)N1CCN(CCNC(=O)n2cc(-c3ccncc3)c(-c3ccc(O)c(Cl)c3)n2)CC1` was 114%.

Consider `NC(=O)c1c(Nc2ccccc2)nn2cc(-c3nc4ccccc4s3)c(N)nc12`, for which the growth was 104%. For `CC(O)CN(CCO)CCN(CCO)CC(C)O` (stereo not given), the growth was 99.7%. On to `COC(=O)c1ccc2[nH]c(O)c(C(=Nc3ccc(N(C)C(=O)CN4CCN(C)CC4)cc3)c3ccc(OC)cc3)c2c1`, for which the growth is 38.4%. With `c1ccc(C(=NNc2nc3ccccc3o2)c2ccccn2)nc1`, the growth was 37.5%. Take `COC(=O)C(Cc1cnc[nH]1)N1CC(=O)N2[C@@H](c3ccccc3)SC[C@H]2C1=O` (stereo not given in full): the growth is 103%. As for `COC(=O)c1ccc2[nH]c(O)c(C(=Nc3ccc(N(C)C(=O)CN4CCN(C)CC4)cc3)c3ccc4c(c3)OCO4)c2c1`, the growth is 35.8%. For `Cc1ccc(NCc2cn(-c3ccc(C(=O)O)cc3)nc2-c2ccc(C(=O)O)cc2)cc1`, the growth was 106%. As for `O=C(c1ccccc1)c1ccccc1-c1ccccc1`, the growth is 52.6%. Take `CCCCCCC(C(=O)OCC)(C(=O)OCC)C1CCCCCC1`: the growth is 102%. Take `COC(=O)c1ccc2[nH]c(O)c(C(=Nc3ccc(N(C)C(=O)CN4CCN(C)CC4)cc3)c3ccc([N+](=O)[O-])cc3)c2c1`: the growth is 94.3%. With `O=C1OC(c2ccc(-c3ccccc3)cc2)=C/C1=C/c1c2ccccc2cc2ccccc12`, the growth is 83.7%. Consider `O=C(O)c1ccc(-c2nn(-c3ccc(C(=O)O)cc3)cc2CNc2ccc(Br)cc2)cc1`, for which the growth is 102%. Regarding `O=C(N/N=C\c1ccc(-c2ccc(Br)cc2)o1)c1cc2oc(-c3cccc(C(F)(F)F)c3)cc2[nH]1`, the growth was 88.4%.

`COC(=O)c1ccc2[nH]c(O)c(C(=Nc3ccc(N(C)C(=O)CN4CCN(C)CC4)cc3)c3ccc(N)cc3)c2c1`: the growth was 77.8%.

`COC(=O)c1ccc(C(=Nc2ccc(N(C)C(=O)CN3CCN(C)CC3)cc2)c2c(O)[nH]c3ccc(C(=O)OC)cc23)cc1`: the growth was 69.7%. `Cc1ccc(C(C)C)c(OCc2ccc(C(=O)N/N=C/c3cccc(O)c3O)cc2)c1`: the growth is 70.3%. On to `O=C1Nc2c(c(=O)n(-c3ccccc3)c3ccccc23)C(c2ccc(Cl)cc2)N1` (stereo not given), for which the growth was 101%.

With `O=c1c2c(c3ccccc3n1-c1ccccc1)NC(=S)NC2c1ccccc1` (stereo not given), the growth was 102%. With `COC(=O)c1ccc2[nH]c(O)c(C(=Nc3ccc(N(C)C(=O)CN4CCN(C)CC4)cc3)c3ccc(CCO)cc3)c2c1`, the growth was 80.6%. Then `CCCCn1c(Cc2ccc(OC)cc2)nc2cc(OC)c(OC)cc2c1=O`, with 104%.

For `Cc1[nH]n(C(=S)Nc2nc3cc(Cl)c(F)cc3s2)c(=O)c1N=Nc1ccc(F)c(Cl)c1`, the growth is 103%.

Regarding `Clc1ccc(N/N=C(\c2ccccc2)c2ccccn2)nc1`, the growth was 36.2%. With `c1ccc(Nc2ncc3c(n2)-c2cccn2CC3)cc1`, the growth is 77.9%. On to `C=CCC(CCC(CC=C)C(=O)OCC)C(=O)OCC` (stereo not given), for which the growth is 106%. Regarding `O=[N+]([O-])c1ccc(-c2ncc(-c3ccc(O)cc3O)[nH]2)cc1`, the growth was 125%. Regarding `CC(=O)OC1/C=C\CC/C=C\C1` (stereo not given), the growth is 97.4%. The value for `CCN(CC)CCCNc1c2ccc(Cl)cc2nc2ccc(OC)cc12` was 3.61% (active).

Take `COc1cc(-c2nn(-c3ccc(NC(=O)Nc4cc(C(F)(F)F)cc(C(F)(F)F)c4)cc3)cc2-c2ccncc2)ccc1Cl`: the growth is 18.8%. For the molecule `CC(=O)Nc1nc(C)c(C(=O)NN)s1`, the growth is 100%. In the case of `CC/C(=N\Nc1nc2ccccc2n1C)c1ccccn1`, the growth is 29%. With `CC(=O)OCC1O[C@@H](OC(C)=O)[C@@H](NC(=O)NS(=O)(=O)c2ccccc2)C(OC(C)=O)[C@@H]1OC(C)=O` (stereo not given in full), the growth was 108%. The value for `Cc1nc2c(nnn2-c2ccccc2)c2nc(-c3ccccc3)oc(=O)c12` was 105%; that for `CCc1ccc(C(=Nc2ccc(N(C)C(=O)CN3CCN(C)CC3)cc2)c2c(O)[nH]c3ccc(C(=O)OC)cc23)cc1` was -58.1% (active). Then `C=C[C@]1(C)C=C2C(=O)[C@@]3(O)OC[C@@]4(CCCC(C)(C)C43O)C2(O)C(O)C1` (stereo not given in full), with 120%; and `CCOC(=O)c1c2c(cn1Cc1ccccc1)-c1oncc1CC2`, with 88.3%.

The values above are taken from PubChem BioAssay (NCI).
